# In all, about 5,000 compounds went through this assay and about 3,900 (78%) were called active. No stated cut-off is given here; in the data, active means inhibition above about 22%; inactive means the rest. The set was probably picked from earlier hits. These entries were drawn from the full list.
# Assay: fluorescence retest of MPTP screen hits in isolated mitochondria, single concentration (AID 624504);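 further: 0% = DMSO vehicle and 100% = positive control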
# Conditions: membrane potential, Rhodamine 123 fluorescence, at 10 µM, stronger effect = higher value
row,Structure (SMILES),inhibition
1,Cc1cc(C)cc(NS(=O)(=O)c2ccc(Oc3ncc(C(F)(F)F)cc3Cl)cc2)c1,93.4% (active)
2,Cc1nc(N2CCOCC2)c2c(C)c(C(=O)Nc3ccc(C(F)(F)F)cc3)sc2n1,81.9% (active)
3,c1ccc2c(CSCc3nc4ccccc4[nH]3)cccc2c1,55.6% (active)
4,c1ccc2c(c1)CSc1sccc1C2=C1CCNCC1,-11.2% (inactive)
5,Cc1nn(Cc2ccccc2)c2c1C(c1ccccc1)C(C#N)=C(N)O2 (stereo not drawn),-0.3% (inactive)
6,COc1ccc(NC(=O)Nc2ccc3nsnc3c2)cc1,84.7% (active)
7,CCCc1cc(=S)n2c([nH]c3ccccc32)c1C#N,80.9% (active)
8,O=c1c(-c2ccc3c(c2)OCCO3)c(C(F)(F)F)oc2cc(O)cc(O)c12,80.7% (active)
9,O=C(Nc1cccc(S(=O)(=O)Nc2ccc(Cl)cc2)c1)c1ccc2c(c1)OCCO2,80.9% (active)
10,COc1ccc(CCNc2cc(N3CCN(C(=O)c4ccccc4OC)CC3)ccc2[N+](=O)[O-])cc1OC,47.7% (active)
11,Cc1ccc(NC(=O)COc2ccc(-n3ccnc3)cc2)cc1Cl,94.1% (active)
12,COc1ccc2c(c1)c(=Cc1ccc(N(C)C)cc1)c1cc(-c3ccccc3)[n+](C)n12,79.7% (active)
13,Cc1nnc(SC(C(=O)Nc2cc(Cl)cc(Cl)c2)c2ccccc2)[nH]c1=O (stereo not drawn),86.5% (active)
14,O=c1c2ccccc2nc2n1C(CSCc1ccccc1)CS2 (stereo not drawn),26.1% (active)
15,CC(NC(=S)Nc1ccc(OC(F)F)cc1)c1ccc(F)cc1 (stereo not drawn),93.7% (active)
16,C=C1c2c(Cl)ccc(O)c2C(O)=C2C(=O)[C@]3(O)C(O)=C(C(N)=O)C(=O)[C@@H](N(C)C)[C@@H]3[C@@H](O)C12 (stereo partly drawn),-13.7% (inactive)
17,COc1cccc(CNS(=O)(=O)c2ccc3c(c2)CC(C)N3C(=O)C2CCC2)c1 (stereo not drawn),91.1% (active)
18,COC(=O)c1c(C)[nH]c(C(=O)/C=C/c2ccc(Cl)cc2)c1C,86.5% (active)
19,N#CCCN(C(=S)Nc1ccc(Cl)c(Cl)c1)C1CCCCC1,91.7% (active)
20,Cc1cccc(OCCNC(=O)CSc2ccc(C(F)(F)F)cc2[N+](=O)[O-])c1,81.3% (active)
21,COc1cc(CC(=O)Nc2nc(-c3ccc(F)c(F)c3)cs2)cc(OC)c1OC,93.2% (active)
22,Cc1ccc(-c2noc(CCC(=O)Nc3ccccc3N3CCN(C)CC3)n2)cc1,-2.79% (inactive)
23,COc1cc(C(=O)Nc2oc(-c3ccccc3)c(-c3ccccc3)c2C#N)cc(OC)c1OC,63% (active)
24,COc1cc(NC(=O)c2ccccc2NS(=O)(=O)c2ccc(Cl)s2)cc(OC)c1,75.8% (active)

row,Structure (SMILES),inhibition
1,COc1cccc(CNc2nc(NCc3cccs3)nc3ccsc23)c1,102% (active)
2,O=C(NCCCN1CCN(c2ccc(F)cc2)CC1)Nc1ccc([N+](=O)[O-])cc1,89.6% (active)
3,Cc1cc(C(=O)CSc2nc(N)cc(=O)[nH]2)c(C)n1Cc1ccco1,46.4% (active)
4,O=C(/C=C/c1ccc(F)cc1)Nc1cccc(S(=O)(=O)Nc2cccc(C(F)(F)F)c2)c1,69.5% (active)
5,O=C(Nc1nc2ccc([N+](=O)[O-])cc2s1)c1ccc(S(=O)(=O)N2CCCc3ccccc32)cc1,74.7% (active)
6,O=C(Nc1nnc(S(=O)(=O)N2CCCCCC2)s1)c1cccc(Br)c1,99.7% (active)
7,S=C(Nc1cccc(Cl)c1)Nc1ccc2cn[nH]c2c1,92.7% (active)
8,Cc1ccc2nnn(Cc3cccc(C(C)(C)C)c3O)c2c1,98.9% (active)
9,CCc1cc2c(NC3CCCC3)ncnc2s1,59.8% (active)
10,CCc1cc2c(N3CCN(c4nnc(CC)s4)CC3)ncnc2s1,41.8% (active)
11,O=C(N/N=C/c1ccc(O)c(O)c1)C1c2ccccc2Oc2ccccc21,-9.84% (inactive)
12,Cc1ccc(S(=O)(=O)Nc2ccc3ncccc3c2)cc1,72.7% (active)
13,Cc1ccc(NC(=O)CN(C)CC(=O)Nc2cccc(F)c2)cc1[N+](=O)[O-],100% (active)
14,COc1ccc(Sc2ccc(NC(=O)c3cccc(Cl)c3)cc2C#N)cc1,77.8% (active)
15,CCCCOC(=O)CNc1nnc(SCC(=O)OCC)[nH]c1=O,-7.97% (inactive)
16,FC(F)(F)COc1nc(N2CCCCC2)nc(N2CCNCC2)n1,-11.8% (inactive)
17,O=[N+]([O-])c1ccc(N/N=C/c2ccccc2)cc1,81.9% (active)
18,CN(c1ccccc1)S(=O)(=O)c1cccc(NC(=O)Cc2ccc(Cl)cc2)c1,81.2% (active)
19,Cc1cc(C=O)c(C)n1-c1ccc(NC2CCCCC2)c([N+](=O)[O-])c1,41.9% (active)
20,O=C(c1ccc(Cl)cc1)c1ccc(OCC(O)CN2CCCCC2)cc1 (stereo not drawn),-2.35% (inactive)
21,O=C(Cc1c(F)cccc1Cl)Nc1ncc([N+](=O)[O-])s1,98.1% (active)
22,COc1cc(NC(=O)c2cncc(-c3ccc(C#N)cc3)c2)cc(C(=O)Nc2cccc(C(F)(F)F)c2)c1,58.3% (active)
23,O=C1c2ccccc2C2=Nc3ccccc3SC(c3ccccc3F)C12 (stereo not drawn),59% (active)
24,CCCCC(=O)NNC(=S)NC(=O)C(c1ccccc1)c1ccccc1,-2.85% (inactive)

row,Structure (SMILES),inhibition
1,O=C(NNc1ccccc1Cl)C(O)(c1cccc(C(F)(F)F)c1)c1cccc(C(F)(F)F)c1,83.9% (active)
2,Cc1cc(OCCCC(=O)NCCN2C(=O)S/C(=C\c3cccnc3)C2=O)ccc1Cl,68.6% (active)
3,S=C(Nc1cccc(Br)c1)N1CCn2cccc2C1c1cccnc1 (stereo not drawn),94.4% (active)
4,Cc1ccc(-c2nc(-c3cccnc3)sc2CC(=O)Nc2ccc(C)c(Cl)c2)cc1,90.8% (active)
5,O=C(NNC(=O)c1csc(-c2cccnc2)n1)Nc1ccc(Cl)cc1,68.5% (active)
6,CCn1c(CNC(=O)c2cc(OC)c(OC)c(OC)c2)cc2cc(C)ccc21,72.8% (active)
7,COc1ccccc1CNc1nc(Nc2ccccc2Cl)c2sccc2n1,67% (active)
8,O=C(Nc1cccc(C(F)(F)F)c1)c1ccc(N2CCNCC2)c([N+](=O)[O-])c1,-27% (inactive)
9,Oc1c(Cl)cc(Cl)c(Cl)c1Cc1c(O)c(Cl)cc(Cl)c1Cl,16.1% (inactive)
10,CCCCc1nc(NCCN)c(C#N)c2c1CSC(C)(C)C2,-9.33% (inactive)
11,O=C1CCCN1CCCNC(=S)Nc1ccc(F)c(Cl)c1,90.3% (active)
12,COc1ccc(CC(=O)Nc2nc(-c3ccc(F)c(F)c3)cs2)cc1OC,94.5% (active)
13,CCCCN(CCCC)CCC(O)c1cc2c(Cl)cc(Cl)cc2c2cc(C(F)(F)F)ccc12 (stereo not drawn),-7.09% (inactive)
14,O=C(NNc1c2ccccc2nc2ccccc12)c1cc2ccccc2cc1O,31.4% (active)
15,O=C(Nc1cccc(F)c1)c1coc(=O)c(Br)c1,77.9% (active)
16,COc1ccc(S(=O)(=O)NCCCCOc2ccc(Cl)cc2)cc1,88.4% (active)
17,O=C(CCN1C(=O)/C(=C/c2cccs2)SC1=S)NNC(=O)c1cccc(O)c1,49% (active)
18,FC(F)Oc1ccc(NC(=S)NCc2ccco2)cc1Cl,97.6% (active)
19,CCCC[C@@H]1CN=C(N)N1CCc1cc(C(F)(F)F)cc(C(F)(F)F)c1,-7.58% (inactive)
20,CC(C)(CCl)C(=O)Nc1ccc(Sc2ccc(F)cc2)cc1,80.4% (active)
21,C/C(=N\NC(=O)c1ccc(C)cc1)C1C(=O)c2ccccc2C1=O,58% (active)
22,O=[N+]([O-])c1cc(Cl)cc(/C=N/NC(=S)Nc2cc(S(=O)(=O)N3CCOCC3)ccc2Cl)c1O,5.99% (inactive)
23,Fc1ccc2[nH]c3c(N4CCSCC4)ncnc3c2c1,94% (active)
24,COc1ccc(-n2c(C)cc(C(=O)CSc3nnc(-c4cccs4)o3)c2C)cc1,83% (active)

row,Structure (SMILES),inhibition
1,Cc1ccc(NC(=O)Nc2nnc(-c3ccncc3)s2)cc1,81.7% (active)
2,O=C(NC1CCN(Cc2ccccc2)CC1)c1cc(Br)c(Br)[nH]1,9.55% (inactive)
3,CN1CCC[C@@H]1CCO[C@](C)(c1ccccc1)c1ccc(Cl)cc1,-12.2% (inactive)
4,COc1ccc(NS(=O)(=O)c2cc(NC(=O)CC(=O)c3ccc([N+](=O)[O-])cc3)ccc2C)cc1,66.5% (active)
5,Cc1cc(C)cc(NC(=S)NCc2ccc(F)cc2)c1,57.4% (active)
6,O=C(Nc1ccc2ccccc2c1)Nc1ccc2snnc2c1,47.9% (active)
7,CCOC(=O)c1ccc(NC(=O)Cn2cnc3cc(C)c(C)cc32)cc1,88.8% (active)
8,COC(=O)c1sccc1NC(=O)CSc1ccccc1NS(=O)(=O)c1cc(Cl)ccc1Cl,90.9% (active)
9,O=C(Nc1nnc(SCc2ccccc2Cl)s1)c1cccc([N+](=O)[O-])c1,79.5% (active)
10,O=C(c1ccc(N2CCCC2=O)cc1)N1CCN(c2ccc(C(F)(F)F)cc2[N+](=O)[O-])CC1,76% (active)
11,CC(C)S(=O)(=O)c1csc(NC(=O)Nc2ccc(Cl)cc2)c1Cl,90.1% (active)
12,FC(F)(F)Oc1ccc(NC(=S)NCc2ccccc2)cc1,90.9% (active)
13,Cc1cccc(NC(=S)Nc2ccc(Br)cc2)c1,102% (active)
14,CCN1/C(=C\c2ccc3ccccc3[n+]2CC)Sc2cc(C)ccc21,96.3% (active)
15,O=C(COC(=O)c1ccccc1NC(=O)c1ccco1)Nc1ccc2c(c1)OC(F)(F)O2,16.6% (inactive)
16,N#C[C@]1(S(=O)(=O)c2ccccc2)C[C@@H]2ON=C(c3cccc(Br)c3)[C@@H]2C1,90.7% (active)
17,Fc1ccccc1CNC(=S)Nc1ccc(Cl)cc1,90.7% (active)
18,COCCn1c(CN2CCC(Cc3ccccc3)CC2)nc2c1c(=O)n(C)c(=O)n2C,10.1% (inactive)
19,COc1ccc(S(=O)(=O)Nc2ccc3oc(C)c(C(C)=O)c3c2)cc1,63.9% (active)
20,O=C(/C=C(O)/C=C/c1ccc(O)cc1)/C=C/c1ccc(O)cc1,70.7% (active)
21,Cc1ccc(-c2nc(COC(=O)c3c(C)noc3C)cs2)cc1,23.4% (active)

# From PubChem BioAssay AID624504 (Sanford-Burnham Center for Chemical Genomics, 2012)
